# The list is not random: actives were taken first. Their share in the collection is about 0.51%.
# phage Ecoli inh: E. coli growth loss with phage present; growth absorbance; inhibition, % at 11.9 µM; 0.26% of 360,000 active; in the data active = inhibition above about 11%
# E coli growth-1: bacterial growth inhibition, counter-screen for AddAB inhibitors; inhibition, % at 11.9 µM; E. coli V3065 growth, OD600 absorbance, 18 h; 0.27% of 330,000 active;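 active = inhibition above the campaign's mean inhibition across all tested compounds plus 3 SD, cut at about 9.9% in these data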;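 also: uninfected addAB+ strain grown without phage in ampicillin broth; 0% = DMSO wells and 100% = ciprofloxacin 0.95 µg/ml wells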
# Tat export inh: E. coli Tat transport inhibition. 0.036% of 340,000 active. inhibition, % at 10 µM. E. coli MC4100 TorA-mCherry Tat export, fluorescence;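 active = mean replicate inhibition at least 50% and at least half of replicates individually reaching 50%; inconclusive = only one of the two criteria met; inactive = neither criterion met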;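 also: exported cargo escapes ClpAP degradation while cytoplasmic cargo is degraded and loses fluorescence; 0% = median of neutral control wells and 100% = median of NaSCN control wells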
# AddAB inh: less growth of phage-infected E. coli with AddAB; E. coli expressing H. pylori AddAB, absorbance growth; inhibition, % at 11.9 µM; 0.29% of 330,000 active; in the data active = inhibition above about 12%;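 also: 0% = vehicle wells of infected cells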
# E coli growth-2: E. coli growth inhibition; Escherichia coli growth, OD600, 23 h; stronger effect = lower value; AID 1053175; 0.21% of 330,000 active; OD600 absorbance (no concentration beside the values);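 active = OD600 absorbance below the run mean of sample wells minus 3.6 SD, in any replicate, cut at about 0.56 in these data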
# AddAB confirm: growth loss of T4-infected E. coli expressing H. pylori AddAB, confirmed; shares compounds with AddAB inh; E. coli V3065 expressing H. pylori AddAB, T4 phage, OD; T4 phage with gene 2 nonsense mutations; inhibition, % at 11.9 µM; 64% of 880 active;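 active = mean inhibition above a set limit taken from the earlier primary screen, cut at about 13% in these data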;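 also: higher means less bacterial growth since AddAB block lets phage replicate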
# RecBCD counter: reduces growth of phage-infected RecBCD+ E. coli, AddAB inhibitor counter-screen | shares compounds with AddAB inh | E. coli V66 + mutant T4 phage, OD growth | inhibition, % at 11.9 µM | 73% of 880 active;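 active = mean inhibition above the mean of solvent-only control wells plus 3 SD, cut at about 4% in these data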;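 also: optical density read after an 18 h incubation at 37 °C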
# bact viab count: counter-screen: bacterial growth inhibition. shares compounds with AddAB inh. 35% of 880 active. AID 488956. bacterial viability, absorbance (AddAB counterscreen). inhibition, % at 11.9 µM; in the data active = inhibition above about 25%
# RecBCD conf: confirmation: growth loss of phage-infected RecBCD+ E. coli (RecBCD inhibitor screen); shares compounds with phage Ecoli inh; E. coli V66 + T4 2- phage, growth OD; inhibition, % at 11.9 µM; 45% of 890 active;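 active = mean inhibition over triplicates exceeding the hit threshold derived in the original primary screen, cut at about 11% in these data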
# Ecoli viability: counter-screen for RecBCD inhibitors: inhibitors of bacterial viability. shares compounds with phage Ecoli inh. E. coli viability, absorbance (OD) growth. inhibition, % at 11.9 µM. 29% of 890 active. AID 651983; in the data active = inhibition above about 20%;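 also: E. coli strain V66 grown with compound alone and no phage infection; 0% = bacteria with DMSO vehicle only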
# AddAB phage OD: growth loss of phage-infected AddAB E. coli, RecBCD counter-screen. shares compounds with phage Ecoli inh. E. coli expressing H. pylori AddAB + T4 phage, OD growth; gene 2 mutant T4, recBCD-deleted host. inhibition, % at 11.9 µM. 45% of 890 active;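 active = mean inhibition above the solvent-only control wells' mean plus 3 SD, cut at about 22% in these data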;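 also: higher means less bacterial growth from phage killing when AddAB is blocked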
# Starred values were filed as active, the others as inactive; ? = inconclusive; . = not tested or not shown.
SMILES,phage Ecoli inh,E coli growth-1,Tat export inh,AddAB inh,E coli growth-2,AddAB confirm,RecBCD counter,bact viab count,RecBCD conf,Ecoli viability,AddAB phage OD
CC(C)C(=O)NC(c1cccc([N+](=O)[O-])c1)c1ccc2cccnc2c1O (stereo unspecified),23.0*,22.8*,-0.9,18.2*,0.6,27.0*,21.8*,21.9,16.4*,20.9*,27.6*
CCC[C@@H](CN1CCC[C@H]1CN1C(N)=NC[C@@H]1Cc1ccccc1)N1C[C@@H](Cc2ccccc2)N(CCc2ccc(Cl)c(Cl)c2)C1=N,4.2,3.1,2.5,2.4,.,.,.,.,.,.,.
CCCNC(=O)c1ccc2c(=O)c(O)c(-c3ccc(Cl)c([N+](=O)[O-])c3)[nH]c2c1,16.1*,11.3*,1.9,13.7*,.,11.4,12.9*,11.9,9.5,11.7,13.8
CCN1C(=O)C2C(c3ccc(-c4cccc(Cl)c4)c(OC)c3)N3CCC[C@@]3(C(=O)OC)C2C1=O (stereo partly specified),.,.,.,.,0.682,.,.,.,.,.,.
CCn1cc(C(=O)NCc2ccccc2)c(=O)c2cc(F)c(N3CCN(C(=O)c4ccco4)CC3)cc21,1.1,6.3,0.3,7.9,0.565,.,.,.,.,.,.
CCc1ccc(S(=O)(=O)NN=Cc2ccc([N+](=O)[O-])o2)cc1,.,.,.,.,0.524,.,.,.,.,.,.
CCN1C(N(C)CCc2cccs2)=NC(c2ccccc2)C(C(=O)OC)=C1C (stereo unspecified),.,.,.,.,0.701,.,.,.,.,.,.
Cc1cc(-c2n[nH]c(=S)n2N=C/C=C/c2ccccc2)n[nH]1,.,.,.,.,0.691,.,.,.,.,.,.
COC(=O)C(C)NC(=S)N1CCN(c2c(F)cc3c(=O)c(C(=O)O)cn(C4CC4)c3c2OC)CC1C (stereo unspecified),99.5*,101.9*,16.9,102.8*,0.0665*,102.0*,99.6*,101.7*,104.1*,104.4*,103.8*
CCN1CC2C3C(=O)N(Cc4ccccc4)C(=O)C3[C@](CC)(C1=O)N2C(=O)c1ccc(C(C)(C)C)cc1 (stereo partly specified),.,.,.,.,0.71,.,.,.,.,.,.
CC(O)COc1ccc(C(=NO)c2ccccc2)cc1 (stereo unspecified),.,.,.,.,0.642,.,.,.,.,.,.
Cc1ccc(NC(=O)c2cc(S(=O)(=O)N3CCOCC3)cn2C)cc1F,28.9*,1.1,-9.8,1.5,0.725,.,.,.,-3.1,-2.7,-8.4
Cc1cc([N+](=O)[O-])nn1Cc1ccc(C(=O)N/N=C/c2ccc(O)cc2O)cc1,17.3*,19.9*,-2.1,18.9*,.,23.5*,19.2*,13.3,5.2,7.1,9.8
O=c1[nH]c(=O)n(C2OC(CO)C(O)C(O)C2O)cc1F (stereo unspecified),3.7,.,.,.,.,.,.,.,.,.,.
Nc1nc(N)c2cc(Sc3ccc4ccccc4c3)ccc2n1,63.4*,102.0*,.,98.0*,0.0785*,97.6*,72.4*,94.2*,69.9*,64.8*,95.4*
CCn1cc(C(=O)NCCC(=O)OC)c(=O)c2cc3c(cc21)OCO3,2.5,0.3,-1.0,-0.2,0.684,.,.,.,.,.,.
CC(C)(C)C1C=C(C(=O)N2CCOCC2)OC(OCc2ccc(CO)cc2)C1 (stereo unspecified),.,.,.,.,0.667,.,.,.,.,.,.
CN1C(=O)SC(=Cc2ccccc2OCc2ccc(C(=O)O)cc2)C1=O,.,.,.,.,0.732,.,.,.,.,.,.
Cc1nc(Nc2ccc(S(N)(=O)=O)cc2)oc1C,11.9*,9.9*,-10.3,15.4*,0.728,9.5,5.3*,15.4,5.5,2.2,40.5*
CC1CCN(c2ccccc2NC(=O)c2ccc([N+](=O)[O-])o2)CC1,0.1,-3.0,-2.3,3.1,0.696,.,.,.,.,.,.
CCN1/C(=C/c2ccc3cc(C)ccc3[n+]2CC)Sc2ccccc21,13.8*,27.6*,3.7,25.3*,0.222*,45.7*,13.9*,30.3*,5.6,4.2,16.3
CN1CCN(C(c2ccc(Br)cc2)c2cc(Cl)c3cccnc3c2O)CC1 (stereo unspecified),13.0*,23.4*,-7.5,22.3*,.,11.1,10.7*,5.5,1.6,4.0,2.6
O=[N+]([O-])c1ccc(C=Nc2ccc(Cl)c([N+](=O)[O-])c2)s1,9.6,.,1.5,.,.,.,.,.,.,.,.
O=C1c2cc(Cl)ccc2-c2c(O)cc(Cl)cc21,12.6*,.,1.9,.,0.568,.,.,.,9.8,11.6,6.3
O=C(O)[C@]1(S(=O)(=O)c2ccccc2)CC2ON=C(c3cccc(Br)c3)C2C1 (stereo partly specified),.,.,.,.,0.711,.,.,.,.,.,.
SMILES,phage Ecoli inh,E coli growth-1,Tat export inh,AddAB inh,E coli growth-2,AddAB confirm,RecBCD counter,bact viab count,RecBCD conf,Ecoli viability,AddAB phage OD
O=C(N/N=C/c1ccc(O)cc1O)c1ccc(CN2C(=O)c3cccc4cccc2c34)cc1,22.3*,24.8*,2.9,13.6*,.,15.7*,19.9*,10.4,9.1,11.1,15.7
CCC(C)C(C(=O)NCCCCCCCCCCC(=O)N1CCNCC1)n1cc(CCCCCN)nn1 (stereo unspecified),.,.,.,.,0.691,.,.,.,.,.,.
S=c1nc[nH]c2nc[nH]c12,25.1*,24.3*,0.7,79.7*,0.674,63.4*,23.8*,49.7*,36.9*,39.6*,70.8*
CCOC(=O)C1C2COc3ccc(Br)cc3C2N2C(=O)c3ccc(F)cc3NC(=O)[C@@]12C (stereo partly specified),.,.,.,.,0.698,.,.,.,.,.,.
CN=c1scc(-c2cccs2)n1/N=C/c1ccc(O)c(O)c1O,13.2*,9.6,1.7,10.7,.,.,.,.,5.3,6.3,8.1
COc1ccc(OC)c(NC(=O)Nc2nnc(N3CCCCC3C)s2)c1 (stereo unspecified),12.7*,13.5*,2.1,12.9*,0.694,1.5,17.2*,-1.8,10.3,12.1,-4.6
C/C(=N\Nc1ccc2nncn2n1)c1ccccn1,31.9*,26.6*,.,31.0*,.,22.1*,29.3*,19.2,17.7*,27.4*,21.0
COc1ccc(C(=O)Nc2ccc(S(=O)(=O)N3CCOCC3)cc2)cc1,12.4*,1.4,.,3.0,0.647,.,.,.,-0.2,-0.4,-1.6
CCN(CC)c1ccc(/C=N/NC(=S)NCc2ccccc2)c(O)c1,13.5*,15.4*,0.6,12.4*,.,9.1,14.0*,15.9,8.7,9.5,20.2
COC(=O)c1ccc(C=NNC(=O)CC(=O)NCCc2ccccc2)cc1,.,.,.,.,0.73,.,.,.,.,.,.
N#Cc1c(-c2ccccc2)ccn(Cc2cccc(Cl)c2)c1=O,15.1*,16.1*,-4.1,21.4*,0.686,27.4*,15.8*,19.2,5.7,8.7,15.3
